Screening results deposited in PubChem BioAssay by National Center for Advancing Translational Sciences (NCATS).
Compounds with a hit are over-represented: about 0.35% of the library has one in this group of screens.
LDHA inh – qHTS assay for inhibitors of human lactate dehydrogenase; L-lactate dehydrogenase A chain (Homo sapiens), P00338; purified LDHA, NADH/diaphorase-resazurin fluorescence; hits give low values; activity change, % (values are at about 110 or 230 µM); actives 0.15% (n = 480,000); in the data active = activity change below about -30%; inconclusive = mostly about -25% to -30%
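Remaining NADH was detected by diaphorase (0.133 mg/mL) converting 37 µM resazurin to fluorescent resorufin, read at 0 and 20 minutes. The preceding 5-minute room-temperature reaction used 2 nM LDHA, 0.2 mM sodium pyruvate and 0.06 mM NADH at pH 7.4.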
Anesthetic bind – qHTS Assay for Identification of Novel General Anesthetics | Ferritin light chain (Equus caballus), P02791 | apoferritin/1-aminoanthracene competitive binding, fluorescence | Potency, µM (doses to about 77.5 µM), most hits filed as inhibitors | actives 0.074% (n = 350,000); also: nearly all actives have a fitted effect of over 20% in size
Target sequence (P02791 2-175 limits assumed): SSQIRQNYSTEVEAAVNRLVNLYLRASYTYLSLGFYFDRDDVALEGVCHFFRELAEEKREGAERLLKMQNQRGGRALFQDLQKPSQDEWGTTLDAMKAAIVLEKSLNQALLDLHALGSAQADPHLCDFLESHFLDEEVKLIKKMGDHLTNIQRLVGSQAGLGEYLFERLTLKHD
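Concentration-response curves derived by four-parameter Hill fitting of normalized fluorescence, where compounds displaced 1-AMA from 10 uM horse apoferritin following a brief 10 min room-temperature incubation; propofol titration acted as positive control.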
RGS4 inh – Inhibitors of Regulator of G Protein Signaling (RGS) 4: qHTS; Regulator of G-protein signaling 4 (Homo sapiens), P49798; Transcreener GDP fluorescence polarization, RGS4-accelerated GTP hydrolysis; Potency, µM (series often up to 114 µM), hits mostly inhibitors; actives 0.039% (n = 390,000); also: nearly all actives have a fitted effect of over 75% in size
Target sequence (P49798 whole entry, looked up): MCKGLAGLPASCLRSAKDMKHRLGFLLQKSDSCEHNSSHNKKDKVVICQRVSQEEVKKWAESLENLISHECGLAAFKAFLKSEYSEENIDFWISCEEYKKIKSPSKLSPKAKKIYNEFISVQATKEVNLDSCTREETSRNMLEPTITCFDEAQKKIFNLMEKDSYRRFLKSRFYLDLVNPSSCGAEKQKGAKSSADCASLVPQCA
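MLSMR compounds (23 nl, pin-transferred) preincubated 10 min at room temperature with a 500nM (2x) first reagent, then RGS4 at 900nM (2x) plus Transcreener GDP mix added; fluorescence polarization (620/688 nm) read before and after 90 min at 30 °C.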
AT treatment – qHTS Assay for Identifying a Potential Treatment of Ataxia-Telangiectasia; F2112 A-T fibroblasts, KAP-1 phosphorylation AlphaLISA; neocarzinostatin DNA damage 30 min before lysis; Potency, µM (top dose mostly 57.5 µM), actives largely listed as activators; actives 0.19% (n = 320,000); AID 485349, 2010; also: nearly all actives have a fitted effect of over 45% in size
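ATM-like activity read as KAP-1 phosphorylation via AlphaLISA donor/acceptor antibody pairs after lysis and 6 hr at 25C. Cells were ATM-null patient fibroblasts (F2112, hTERT), dosed 60 min, then exposed to the DSB inducer NCS for 30 min.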
Numbers stand for hits; [ ] = another dose, or the depositor's remark. Unless noted, calls follow the shape of the dose curve; as a rule, active = well fitted curve in the direction sought with a large enough effect; inconclusive = small, poorly fitted or top-dose-only effect, or another doubt; inactive = no such curve, though single readings can be large; an effect the other way counts as inactive or inconclusive.

For COc1ccc(C(=O)/C(C#N)=C\c2cc(Br)ccc2OC)cc1 the results were LDHA inh inactive.
For CCCCNc1ccc2c3c(cccc13)C(=O)N(CCCC)C2=O the results were LDHA inh inactive, Anesthetic bind inactive, RGS4 inh inactive and AT treatment 28µM.
`CCCCCC(=O)N1C[C@H](n2cc(C3CC3)nn2)[C@@H](O)C[C@@H]1c1ccc(C)cc1` gave LDHA inh inactive.
`COc1ccc(Nc2cc(C)nc3ccc(OC)cc23)cc1` gave LDHA inh inactive, Anesthetic bind inactive, RGS4 inh inactive and AT treatment inactive.
Screening Brc1cccc[n+]1CCC[n+]1ccccc1Br returned LDHA inh -65.1.
For CC(c1ccccc1)N(C)C(=O)COC(=O)c1cc2ccccc2[nH]1 (stereo not drawn) the results were LDHA inh inactive.
`CN(C)CCCN(Cc1ccc(Cl)c(Cl)c1)C(=O)/C=C/c1ccncc1` gave LDHA inh inactive.
For Cc1ccccc1-c1nc2ccc(NC(=O)C3CC3)cc2o1 the results were LDHA inh inactive.
`Cn1c(-c2ccccc2)csc1=N` gave LDHA inh -49.
For Cc1cc(C)c(S(=O)(=O)c2ccccc2)c(OC(=O)c2c(Cl)cc(Cl)cc2Cl)n1 the results were LDHA inh inactive, Anesthetic bind inactive, RGS4 inh inactive and AT treatment inactive.
`CCOc1ccccc1CN1CCC(N2CCOCC2)CC1` gave LDHA inh -31.3, Anesthetic bind inactive, RGS4 inh inactive and AT treatment inactive.
CSc1cccc(NC(=O)COc2coc(CN3CCSCC3)cc2=O)c1 was read as LDHA inh -38.
Screening CC(CCC(C)C(C)(C)C)[C@@H]1CC[C@H]2C3C[C@H](OS(O)(=S)=S)[C@H]4C[C@H](OS(O)(=S)=S)[C@@H](OS(O)(=S)=S)C[C@]4(C)[C@H]3CC[C@]12C (stereo partly drawn) (tested in a mixture with another compound) returned LDHA inh -94, RGS4 inh inactive and AT treatment inactive.
`CSc1nc(-c2ccco2)nn1C(=O)c1cccs1` gave LDHA inh inactive, Anesthetic bind inactive, RGS4 inh inactive and AT treatment inactive.
`Cc1cc(C)n(-c2ccc(S(=O)(=O)N3CCCC3)cc2[N+](=O)[O-])n1` gave LDHA inh inactive, Anesthetic bind inactive, RGS4 inh inactive and AT treatment inactive.
NS(=O)(=O)c1ccc(NC(=O)Cn2ncc3c2-c2ccccc2OC3)cc1 was read as LDHA inh -34, Anesthetic bind inactive, RGS4 inh inactive and AT treatment inactive.
For Cc1cc(-c2cc(C(=O)O)c3ccccc3n2)cc(C)c1C the results were LDHA inh inactive.
`CC[n+]1ccc(/C=C/c2ccc(N(C)C)cc2)c2ccccc21` gave LDHA inh inactive, Anesthetic bind inconclusive, RGS4 inh inconclusive and AT treatment inactive.
`O=C1NC(=O)/C(=C/c2ccc(-c3ccc(F)cc3O)o2)S1` gave RGS4 inh 21µM.
Screening COc1ccc(C(=O)Nc2ccc3oc(-c4ccncc4)nc3c2)cc1Br returned LDHA inh -33.
Screening CCN(Cc1cc2ccccc2[nH]c1=O)S(C)(=O)=O returned LDHA inh inactive.
`O=C(Nc1ccc(-c2nc3cccnc3s2)cc1)c1cccnc1Cl` gave LDHA inh inactive, Anesthetic bind inactive, RGS4 inh inactive and AT treatment 14.1µM.
For O=c1cc(-c2ccc(O)cc2)oc2cccc(O)c12 the results were RGS4 inh 2.12µM.
COc1ccc(CCNC(=O)Nc2ccc(F)cc2F)cc1OC was read as LDHA inh inactive, Anesthetic bind inactive, RGS4 inh inactive and AT treatment 10µM.
Screening c1ccc(CCNc2nc3ccccc3s2)cc1 returned LDHA inh inactive, Anesthetic bind 12.6µM and RGS4 inh inactive.
For O=C(Nc1ccc(Cl)cn1)c1cc2c(s1)-c1ccccc1OC2 the results were LDHA inh inactive, Anesthetic bind inactive, RGS4 inh inactive and AT treatment 16µM.
For Cc1ccnc2ccccc12 the results were LDHA inh inactive.
Screening CCOc1ccc(S(=O)(=O)N(CC(=O)Nc2cccc(C)c2)c2ccccc2)cc1 returned LDHA inh -34.4.
`CCCN1CN(c2ccccc2)C(=S)N(c2ccccc2)C1` gave LDHA inh inactive, Anesthetic bind inactive, RGS4 inh inactive and AT treatment 1.1µM.
CC1=C(SCc2ccccc2)C(=O)c2ccccc2C1=O was read as LDHA inh inactive and RGS4 inh inactive.
CC(=O)N(c1ccc(N(C(C)=O)S(=O)(=O)c2ccccc2)cc1)S(=O)(=O)c1ccccc1 was read as LDHA inh -66, Anesthetic bind inactive, RGS4 inh inactive and AT treatment inactive.
For N#Cc1ccc(-c2ccc3c(c2)OCO3)nc1SCC(=O)Nc1ccccc1Cl the results were LDHA inh inactive.
For Cc1ccc(CCNC(=O)c2cc3c(s2)-c2ccccc2OC3)cc1 the results were LDHA inh -36, Anesthetic bind inactive and RGS4 inh inconclusive.
`O=C(NC12CC3CC(CC(C3)C1)C2)c1cccc(OC(F)F)c1` gave LDHA inh inactive, Anesthetic bind inconclusive, RGS4 inh inactive and AT treatment 3.98µM.
For CC(Oc1ccc2ccc(=O)oc2c1)C(=O)Nc1ccc(C(N)=O)cc1 (stereo not drawn) the results were LDHA inh inactive.
Screening COCC(=O)n1nc(-c2ccco2)nc1NCc1ccccc1Cl returned LDHA inh inactive, Anesthetic bind inactive and RGS4 inh inactive.
`OC[C@@H]1OC(O)[C@@H](O)[C@H](O)[C@H]1O` (stereo partly drawn) gave Anesthetic bind inactive.
Screening CCOc1ccc2c(c1)c(=O)c(S(=O)(=O)c1ccccc1)cn2CC(=O)Nc1cccc(Cl)c1 returned LDHA inh inactive.
Screening CCOC(=O)Cc1c(C)c2ccc(N(CC)CC)cc2oc1=O returned LDHA inh inactive, Anesthetic bind inactive, RGS4 inh inactive[11.4 µM] and AT treatment 25µM.
Cc1cc(C)n(Cc2ccc(C(=O)N/N=C/c3ccc(-c4ccc([N+](=O)[O-])cc4)o3)o2)n1 was read as LDHA inh -65.3, Anesthetic bind inactive, RGS4 inh inconclusive and AT treatment inactive.
